GPT2 inhibitor = blocks human glutamate pyruvate transaminase 2 | 0.25% of 100,000 active | Recombinant GPT2, coupled pyruvate oxidase/HRP Amplex Red fluorescence | AID 1671188 | Potency, µM (titrated, usually from 57.7 µM), without a hit: at the highest dose activity change, negative = inhibition, most hits filed as inhibitors; note: nearly all actives have a fitted effect of over 60% in size
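GPT2 10ng/uL, a-KG 250uM, L-Ala 2mM, HEPES pH7.5 + 0.0001% Tween; 30 min RT. Then Amplex mix (PO/HRP/ThPP), 30 min RT dark, fluorescence. AOA 50uM used as positive control.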
hNpr1 antagonist = human Npr1 receptor antagonism; Potency, µM (titrated, usually from 46.3 µM), for the others: at the top dose activity change, negative = inhibition, most hits filed as inhibitors; P16066; HEK293 hNpr1 GloSensor cGMP, ANP-stimulated luminescence; 1.6% of 76,000 active; calls by dose curve; note: nearly all actives have a fitted effect of over 60% in size
Target sequence (P16066 whole entry, looked up): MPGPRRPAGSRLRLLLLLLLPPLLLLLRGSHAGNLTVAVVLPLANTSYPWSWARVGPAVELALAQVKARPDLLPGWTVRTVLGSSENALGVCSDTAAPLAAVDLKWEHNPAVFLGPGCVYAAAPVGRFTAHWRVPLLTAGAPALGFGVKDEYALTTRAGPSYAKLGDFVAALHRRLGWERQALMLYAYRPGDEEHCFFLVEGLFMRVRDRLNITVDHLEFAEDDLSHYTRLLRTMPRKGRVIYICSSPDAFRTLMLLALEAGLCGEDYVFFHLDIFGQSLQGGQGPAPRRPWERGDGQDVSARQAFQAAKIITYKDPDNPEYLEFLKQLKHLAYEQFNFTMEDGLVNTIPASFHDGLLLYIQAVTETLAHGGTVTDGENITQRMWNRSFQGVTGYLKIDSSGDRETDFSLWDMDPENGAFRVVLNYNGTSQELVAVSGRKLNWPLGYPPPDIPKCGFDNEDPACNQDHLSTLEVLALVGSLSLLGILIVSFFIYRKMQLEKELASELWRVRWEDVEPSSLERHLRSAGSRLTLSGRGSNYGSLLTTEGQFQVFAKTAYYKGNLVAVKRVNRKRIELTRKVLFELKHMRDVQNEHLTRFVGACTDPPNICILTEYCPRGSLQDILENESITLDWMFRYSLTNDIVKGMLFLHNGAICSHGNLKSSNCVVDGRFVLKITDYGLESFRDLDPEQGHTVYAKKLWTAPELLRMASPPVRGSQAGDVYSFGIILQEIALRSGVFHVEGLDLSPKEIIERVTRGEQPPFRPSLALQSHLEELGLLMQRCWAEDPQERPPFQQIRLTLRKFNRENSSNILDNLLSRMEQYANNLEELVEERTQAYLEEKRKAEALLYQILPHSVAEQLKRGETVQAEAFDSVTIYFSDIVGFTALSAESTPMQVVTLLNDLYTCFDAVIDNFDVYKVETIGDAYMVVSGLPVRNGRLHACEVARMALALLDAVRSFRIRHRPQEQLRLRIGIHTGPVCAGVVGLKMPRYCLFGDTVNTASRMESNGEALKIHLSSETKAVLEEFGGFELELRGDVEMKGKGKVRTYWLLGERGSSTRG
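HEK293 cells stably expressing human Npr1 and cGMP GloSensor pGS-40F, loaded 2 h with 2% GloSensor reagent, given compound 30 min at room temperature. Luminescence read before and 20 min after 0.1 nM hNppA.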
HEK293 tox = HEK 293 cell cytotoxicity; AID 1345083; 6.6% of 94,000 active; Potency, µM (highest dose often 115 µM), without a hit: top-dose activity change, negative = cytotoxicity, hits mostly inhibitors; HEK 293 viability, ATP luminescence (CellTiter-Glo), 48-72 h; note: nearly all actives have a fitted effect of over 60% in size
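HEK 293 cells seeded at 250 cells/well were exposed to compound for 48 or 72 hr at 37 degree Celsius. Viability taken as ATP content by CellTiter-Glo luminescence.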
Luciferase inh = Photinus pyralis luciferase inhibition. P08659. purified P. pyralis luciferase, luminescence, biochemical. Potency, µM (top dose mostly 115 µM), usual class: inhibitors. 2.5% of 76,000 active. AID 1347043; note: nearly all actives have a fitted effect of over 65% in size
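Luminescence read by CCD imager after adding enzyme (10nM final) to wells holding compound, titrated in qHTS. Substrates 10uM each D-luciferin and ATP; buffer 50mM Tris acetate pH 7.5, 10mM Mg acetate, Tween-20, BSA.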
NIH3T3 tox = cytotoxic compounds in NIH 3T3 cells. Potency, µM (titrated, usually from 96.7 µM), for the others: at the highest dose activity change, negative = cytotoxicity, usual class: inhibitors. 4.3% of 94,000 active. NIH 3T3 viability, CellTiter-Glo ATP luminescence, 48-72 h. AID 1345082; note: nearly all actives have a fitted effect of over 55% in size
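ATP-dependent luminescence (CellTiter-Glo) served as the viability signal for NIH 3T3 cells treated with compound for 48 or 72 hr at 37 °C.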
* hit, by the source's call; i = inactive; ? = inconclusive; · = not tested or not shown; [ ] = another dose, or the depositor's remark. In the library only some 10% were active in any assay of this set; here they are far more common. Unless noted, calls come from the whole dose curve; as a rule, active = well fitted curve in the direction sought with a large enough effect; inconclusive = small, poorly fitted or top-dose-only effect, or another doubt; inactive = no such curve, though single readings can be large; an effect the other way counts as inactive or inconclusive. % is set by controls: 0 for no effect and ±100 for the full control effect; potency is the fitted concentration of half-maximal effect.

SMILES | GPT2 inhibitor | hNpr1 antagonist | HEK293 tox | Luciferase inh | NIH3T3 tox
CCOC(=O)C1CCN(C(=O)c2ccc3nnc(C(C)(C)C)n3c2)CC1 | i | · | -22.0% | · | -26.3%
O=C1CCN(C(=O)C2(c3ccccc3)CC2)CCCC(C(=O)NCc2ccccc2)CCN1 (centres undefined) | i | 2.4% | 2.4% | i | i
Cn1ncc2c(C(=O)NCCN3CCOCC3)cc(C(C)(C)C)nc21 | i | · | -8.8% | · | -27.2%
O=C(C1CCCN(Cc2cccc(-c3ccsc3)c2)C1)N1CCN(c2ncccn2)CC1 (centres undefined) | · | · | 31.6µM* | · | ?
Cc1ccc(OC(=O)N2CCC(COc3ccc4c(cnn4CCC(=O)O)c3)CC2)cc1 | 2.7%[88.5 µM] | -0.5%[70.6 µM] | ? | i | -41.0%[138 µM]
O=C(CCC[C@H]1NC[C@@H]2C[C@H]1CN(Cc1ccccc1)C2)NCc1cc(F)cc(F)c1 | 0.2% | 1.4% | ? | i | ?
COCCNC(=O)c1cc(-c2ccc([S+](C)(=O)[O-])cc2)c2cccn2n1 | i | · | ? | · | ?
O=C(Cc1ccccc1)N1CCC(Oc2cnc3c(ccn3-c3cncnc3)c2)CC1 | -18.9%[88.5 µM] | -13.7%[70.6 µM] | 56.2µM* | i | ?
Cn1cc(-c2cnc(NC(=O)c3c[nH]c4ccccc34)c3c2CCO3)cn1 | -0.9%[88.5 µM] | -1.7%[70.6 µM] | -18.7%[172 µM] | i | ?
C[S+](=O)([O-])N1CCC(C(=O)N2CCCC(c3nc4ccncc4[nH]3)C2)CC1 (centres undefined) | i | · | -0.8% | · | -11.7%
O=C(CCc1ccccc1)N1CCN(c2cc(-c3cccs3)[nH]n2)CC1 | i | -5.4% | ? | i | ?
Cn1ncc2c(C(=O)NCc3ccccc3)cc(-c3cccc(F)c3)nc21 | · | · | 39.8µM* | · | ?
O=c1c2c(n(Cc3cccnc3)n1-c1ccccc1)CN(CC1CC1)CC2 | i | -4.0%[70.6 µM] | -21.2%[172 µM] | i | 28.2µM*
O=C(c1ccc(C(F)(F)F)cc1)N1CCc2nc(C3CC3)nc(-c3ccc(Cl)cc3)c2CC1 | -11.7% | 2.5% | 28.2µM* | i | ?
O=C(c1ccccc1)N1CCC2(C1)C(=NC1CCCCC1)NC(=O)N2c1cc(F)cc(F)c1 (centres undefined) | i | · | -2.1% | · | -20.3%
O=C(c1cccc(Cl)c1)N1CCC2(CC1)Cc1ccccc1NC2=O | 0.2% | 21.7% | ? | i | ?
COc1cccc(NC(=O)Cn2c(-c3cccc(Cl)c3)nc(C)c(CCO)c2=O)c1 | 2.5% | -20.2% | 79.4µM* | i | ?
Cc1ccc(NC(=O)Cn2cccc2-c2nc(-c3ccccc3)no2)c(C)c1 | i | 5.9% | 9.0% | i | i
Cc1cc(C(=O)N2CCC(Cc3ccc(COCc4ccncc4)cc3)CC2)n(C)n1 | -9.8% | · | ? | · | ?
COC1CCC(C(=O)N2CCCn3nc(C)c(-c4ccccc4-c4ccccc4)c32)CC1 (centres undefined) | 1.5%[88.5 µM] | 2.0%[70.6 µM] | ? | i | ?
COc1ccc(OC)c(CN2CCCn3nc(C)c(-c4cnccc4C)c32)c1 | i | -15.7%[70.6 µM] | ? | i | 89.1µM*
O=C(Nc1ccccc1)C1CCN(C(=O)c2ncn3c2COC(c2ccc(F)cc2)C3)CC1 (centres undefined) | 1.2% | -7.3% | 4.4% | ? | -1.9%
O=C(C[C@@H]1CCNC[C@@H]1Cc1cc(-c2ccc(F)cc2)on1)N1CCC(Cc2ccccc2)CC1 | -2.7% | 0.8% | 31.6µM* | i | 20µM*
COc1ccc(CN2C[C@@H](CO)[C@H](NC(C)=O)C2)cc1Br | -25.6% | 1.0% | -2.9% | i | -8.7%
COc1ccc(CN2CCCC(c3cc(=O)[nH]c(C)n3)C2)c(OC)c1C (centres undefined) | i | 5.4% | 44.7µM* | i | ?
SMILES | GPT2 inhibitor | hNpr1 antagonist | HEK293 tox | Luciferase inh | NIH3T3 tox
Cc1ccc(C(=O)N(CC(C)C)CC2CN(C(=O)c3ccc(Cl)c(Cl)c3)CCO2)cc1 (centres undefined) | 4.1% | -13.2% | 44.7µM* | i | ?
CN(C)c1ccc(C(=O)N2CCN(C(=O)c3ccc(N(C)C)cc3)[C@H](C(=O)N[C@H](Cc3c[nH]c4ccccc34)C(N)=O)C2)cc1 | i | 0.2% | -9.5% | i | -21.8%
COc1cccc(-c2ccc(C(=O)N3CCC(NC(=O)C(C)(C)C)CC3)cc2)c1 | -5.1% | · | ? | · | 39.8µM*
O=S(=O)(c1ccc(F)cc1)N1CCC(Oc2ccc(-c3noc(C4CC4)n3)cc2)C1 (centres undefined) | -0.4% | ? | 28.2µM* | i | ?
CC(C)c1nc(-c2ccc(OC3CCN(C(=O)C4(c5ccccc5)CC4)C3)cc2)no1 (centres undefined) | i | ? | 44.7µM* | i | ?
Cc1nccn1-c1ccc(NC(=O)C2CCCN(c3ncccc3C#N)C2)cc1 (centres undefined) | i | -20.3% | 39.8µM* | i | ?
O=C(C[C@@H]1CCNC[C@@H]1Cc1cc(CC2CCCCC2)on1)N1CCC(Cc2ccccc2)CC1 | -2.4% | -2.5% | ? | i | 25.1µM*
O=C(c1ccc(C(F)(F)F)cc1)N1CCCN(c2ccnc3ccnn23)CC1 | i | · | 22.4µM* | · | ?
CSc1ccc(-c2cccc(C(=O)NCCNC(=O)Nc3ccccc3)c2)cc1 | i | · | ? | · | ?
Cc1ccc2nc(NC(=O)C3CC(=O)N(c4n[nH]c5ccccc45)C3)sc2c1 (centres undefined) | -5.6% | -0.7% | 39.8µM* | i | 31.6µM*
Cc1nc(CN2CC3(CCN(C)C3)c3cc(C(=O)NCc4ccccc4)ccc32)cs1 (centres undefined) | i | -7.3%[70.6 µM] | 112µM* | i | ?

Screening results (PubChem BioAssay)
